Several values for one entry are separate records, joined by “and”; a condition that tells them apart may be missing. Equal entries are not always repeated. Inconclusive results are not listed. A call without a number means that no potency is given here. Some structures have more than one record in an assay (separate samples or runs), and their calls can disagree. Activity calls are given as the source filed them. Unless noted, calls come from the whole dose curve; as a rule, active = well fitted curve in the direction sought with a large enough effect in the repeat runs; inconclusive = weak or mixed curves; inactive = no such curve, though single readings can be large; an effect the other way counts as inactive or inconclusive.
Legend:
[1] = biological target: Aryl hydrocarbon receptor (Homo sapiens) (UniProt P35869); test: qHTS assay to identify small molecule that activate the aryl hydrocarbon receptor (AhR) signaling pathway (AID 743085); note: nearly all actives have a fitted effect of over 15% in size; note: potency is the fitted concentration of half-maximal effect;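 for activation: HG2L7.5c1 human HepG2 liver cells with stably integrated DRE-driven firefly reporter; series mostly up to about 70 µM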
Outline: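 Luminescence read-out: ONE-Glo reagent, 30 min at room temperature, in HG2L7.5c1 HepG2 reporter cells treated 24 h at 37C. Viability was measured beforehand by CellTiter-Fluor fluorescence after 30 min at 37C.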

[2] = qHTS assay to identify small molecule phospholipidosis (PLD) inducers (AID 1259344; active = well fitted curve in the direction sought with a large enough effect; an effect the other way counts as inactive or inconclusive; note: potency is the fitted concentration of half-maximal effect)
Outline: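 HepG2 cells, 900/well, treated with compound plus LipidTOX Red for 24 h at 37 C; amiodarone positive and DMSO negative controls. Fixed with paraformaldehyde/Hoechst, then high-content imaging scored LipidTOX pit count and integrated intensity per well and per cell.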

[3] = biological target: Nuclear receptor subfamily 1 group I member 2 (Rattus norvegicus) (UniProt Q9R1A7); test: Rat pregnane X receptor (rPXR) activation by small molecules, qHTS assay (AID 1346983); settings: rPXR luciferase reporter cells, One-Glo luminescence, 24 h; max activation: stronger effect = higher value; note: nearly all actives have a fitted effect of over 20% in size; note: potency is the fitted concentration of half-maximal effect
Outline: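 Cell-based rPXR activation assay: rPXR cells, 2,000 per well, rested 5hr at 37 C, then exposed to compounds in DMSO for 24 hr at 37 C. Luciferase activity read by One-Glo luminescence after 30 min at room temperature.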

[4] = qHTS assay to identify aromatase inhibitors - cell viability counter screen (AID 743084);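 note: cells stimulated with testosterone during compound exposure; nearly all actives have a fitted effect of over 55% in size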; note: potency is the fitted concentration of half-maximal effect
[5] = qHTS assay to identify small molecule that activate the aryl hydrocarbon receptor (AhR) signaling pathway - cell viability counter screen (AID 743086); note: nearly all actives have a fitted effect of over 45% in size; note: potency is the fitted concentration of half-maximal effect
Outline: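 HepG2-AhR-luc (HG2L7.5c1) cells, 4000/well, treated 24 h at 37 C with compound; viability measured as CellTiter-Fluor fluorescence after 30 min in the same wells as the luciferase read.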

[6] = biological target: Peroxisome proliferator-activated receptor gamma (Homo sapiens) (UniProt P37231); test: qHTS assay to identify small molecule agonists of the peroxisome proliferator-activated receptor gamma (PPARg) signaling pathway (AID 743094; active = well fitted activation curve with a large enough effect in the signal ratio in the repeat runs, not every such curve was filed as active; the % refers to the signal ratio)
Outline: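 Stably transfected HEK293H cells (GeneBLAzer PPARg UAS-bla) were incubated with test substances for 17 h at 37C after a 5 h pre-incubation; beta-lactamase activity was then detected by FRET substrate fluorescence.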

[7] = biological target: Nuclear receptor subfamily 1 group I member 2 (Homo sapiens) (UniProt O75469); test: Human pregnane X receptor (PXR) activation by small molecules, qHTS assay (AID 1346985); note: nearly all actives have a fitted effect of over 40% in size; note: potency is the fitted concentration of half-maximal effect
Outline: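 DPX-2 cells (HepG2 co-transfected with a PXR response element and a CYP3A4-promoter luciferase construct) were seeded at 2,000 per well, rested 5 hr at 37C, then exposed to DMSO-dissolved compounds for 24 hr. Activation was read as luciferase luminescence.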

[8] = biological target: Nuclear receptor subfamily 1 group I member 2 (Homo sapiens) (UniProt O75469); test: CYP3A4 induction through human pregnane X receptor (PXR) by small molecules, qHTS assay (AID 1346984); note: nearly all actives have a fitted effect of over 40% in size; note: potency is the fitted concentration of half-maximal effect
Outline: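 DPX-2 reporter cells; 24h cpd, 37C; Luciferin-IPA 3uM final x3h; One-Glo 30 min RT; lumi read.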

Chain of Peroxisome proliferator-activated receptor gamma (Homo sapiens) (P37231 whole entry, looked up): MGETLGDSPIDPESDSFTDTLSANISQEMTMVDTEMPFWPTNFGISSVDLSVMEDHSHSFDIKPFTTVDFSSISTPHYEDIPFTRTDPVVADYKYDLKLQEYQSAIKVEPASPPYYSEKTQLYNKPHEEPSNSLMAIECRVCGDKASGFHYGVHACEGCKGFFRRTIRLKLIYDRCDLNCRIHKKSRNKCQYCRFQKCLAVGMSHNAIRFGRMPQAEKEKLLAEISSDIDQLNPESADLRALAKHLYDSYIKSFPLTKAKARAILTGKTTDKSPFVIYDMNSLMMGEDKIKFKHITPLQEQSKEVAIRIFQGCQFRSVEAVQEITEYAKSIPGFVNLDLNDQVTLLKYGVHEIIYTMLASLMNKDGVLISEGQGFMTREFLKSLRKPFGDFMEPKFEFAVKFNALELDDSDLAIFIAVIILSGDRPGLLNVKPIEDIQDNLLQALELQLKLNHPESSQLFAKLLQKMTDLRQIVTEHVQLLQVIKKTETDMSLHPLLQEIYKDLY
Chain of Aryl hydrocarbon receptor (Homo sapiens) (P35869 whole entry, looked up): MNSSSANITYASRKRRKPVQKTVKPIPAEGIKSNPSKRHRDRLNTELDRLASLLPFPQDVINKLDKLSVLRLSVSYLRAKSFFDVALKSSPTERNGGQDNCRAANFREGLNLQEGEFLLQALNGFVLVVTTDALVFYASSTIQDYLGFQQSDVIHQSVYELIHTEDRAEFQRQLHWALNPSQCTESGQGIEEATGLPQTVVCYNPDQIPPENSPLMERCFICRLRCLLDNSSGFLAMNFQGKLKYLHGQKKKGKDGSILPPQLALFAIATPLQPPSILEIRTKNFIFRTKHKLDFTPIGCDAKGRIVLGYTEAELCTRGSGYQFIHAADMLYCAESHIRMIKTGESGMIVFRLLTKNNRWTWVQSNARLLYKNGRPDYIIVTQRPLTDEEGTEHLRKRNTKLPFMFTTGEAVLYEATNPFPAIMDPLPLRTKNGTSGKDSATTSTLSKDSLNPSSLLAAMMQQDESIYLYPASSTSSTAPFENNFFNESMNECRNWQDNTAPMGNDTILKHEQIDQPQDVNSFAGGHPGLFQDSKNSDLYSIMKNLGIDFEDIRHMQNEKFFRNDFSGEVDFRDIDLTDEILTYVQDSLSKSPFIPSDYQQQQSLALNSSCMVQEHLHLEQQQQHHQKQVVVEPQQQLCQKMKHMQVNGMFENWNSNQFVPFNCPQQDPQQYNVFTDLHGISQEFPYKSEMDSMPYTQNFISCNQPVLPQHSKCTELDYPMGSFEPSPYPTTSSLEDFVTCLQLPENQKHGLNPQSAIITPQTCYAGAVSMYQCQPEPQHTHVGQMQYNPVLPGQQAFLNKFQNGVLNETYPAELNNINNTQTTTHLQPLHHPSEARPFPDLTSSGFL
Chain of Nuclear receptor subfamily 1 group I member 2 (Rattus norvegicus) (Q9R1A7 whole entry, looked up): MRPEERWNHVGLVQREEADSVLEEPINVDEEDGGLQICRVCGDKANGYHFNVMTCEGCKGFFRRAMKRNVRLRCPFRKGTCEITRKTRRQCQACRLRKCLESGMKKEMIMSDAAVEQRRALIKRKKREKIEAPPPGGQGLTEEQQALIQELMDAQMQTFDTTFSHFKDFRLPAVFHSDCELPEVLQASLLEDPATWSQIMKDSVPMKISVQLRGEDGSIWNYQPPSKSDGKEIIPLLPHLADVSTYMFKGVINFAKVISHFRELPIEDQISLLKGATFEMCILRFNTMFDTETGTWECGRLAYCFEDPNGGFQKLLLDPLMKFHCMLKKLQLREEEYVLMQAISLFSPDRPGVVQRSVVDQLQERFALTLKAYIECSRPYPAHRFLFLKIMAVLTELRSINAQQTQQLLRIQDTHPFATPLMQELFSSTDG

Compound | Potency [1] | Potency [2] | Potency [3] | Potency [4] | Potency [5] | Potency [6] | Potency [7] | max activation [3] | Potency [8]
COC(=O)C1=C(C#N)NC(C)=C(C(=O)OC(C)C)C1c1cccc([N+](=O)[O-])c1 (centres undefined) | inactive | inactive | 7.94 µM (active) |  |  |  |  |  | 
CC(C)C(=O)OCC(=O)[C@@]12O[C@H](C3CCCCC3)O[C@@H]1C[C@H]1[C@@H]3CCC4=CC(=O)C=C[C@]4(C)[C@H]3[C@@H](O)C[C@@]12C | inactive | inactive | 7.94 µM (active) | inactive | inactive | inactive | 0.631 µM (active) |  | 
COc1ccc2c(c1)N(C[C@H](C)CN(C)C)c1ccccc1S2 | inactive | 8.91 µM (active) |  |  |  | inactive |  | -5.19% (inactive) | 
COC(=O)[C@H]1[C@H]2C[C@@H]3c4[nH]c5ccccc5c4CCN3C[C@H]2C[C@@H](OC(=O)c2cc(OC)c(OC)c(OC)c2)[C@@H]1OC | 13.3 µM (active) and 6.68 µM (active) | inactive |  | 6.68 µM (active) and inactive | inactive |  | inactive | -18.7% (inactive) | 
N[C@H](CC(=O)O)C(=O)O | inactive | inactive |  | inactive | inactive |  |  | 2.19% (inactive) | 
CCCC(=O)Nc1c(I)cc(I)c(CC(CC)C(=O)O)c1I (centres undefined) |  | inactive |  |  |  | inactive |  | -4.56% (inactive) | 22.4 µM (active)
COCC(=O)Nc1cc(Sc2ccccc2)ccc1N=C(NC(=O)OC)NC(=O)OC |  | inactive |  | inactive |  | inactive | inactive | 86.6% (inactive) | 
O=C1/C(=C\c2cccs2)CCC/C1=C\c1cccs1 | 23.7 µM (active) | inactive | 7.08 µM (active) |  | 11.9 µM (active) |  |  |  | 
CN1CCN2c3ncccc3Cc3ccccc3C2C1 (centres undefined) |  | inactive |  |  | inactive |  |  | -0.13% (inactive) | 15.8 µM (active)
CCSc1ccc2c(c1)N(CCCN1CCN(C)CC1)c1ccccc1S2 | inactive | inactive |  | inactive | inactive |  | inactive | -0.528% (inactive) | 
CC(C)CN(C[C@@H](OP(=O)(O)O)[C@H](Cc1ccccc1)NC(=O)O[C@H]1CCOC1)S(=O)(=O)c1ccc(N)cc1 |  | inactive |  | inactive | inactive |  | 10 µM (active) |  | inactive
CCCCCCCCCCCCCCCCCC(=O)OC[C@@H](O)[C@H]1OC[C@H](O)[C@H]1O | inactive | inactive |  | inactive | inactive | inactive | inactive |  | inactive
CC(=O)N(CC(C)C(=O)O)c1c(I)cc(I)c(N)c1I (centres undefined) |  | inactive |  | inactive | inactive | inactive | inactive |  | inactive
C=C1CC[C@@H]2[C@](C)(CO)[C@H](O)CC[C@@]2(C)[C@@H]1C/C=C1/C(=O)OC[C@H]1O |  | inactive |  |  | inactive |  | inactive |  | inactive
CCCCCCCCCCCC(=O)N(CCO)CCO | inactive | inactive |  | inactive | inactive | inactive | inactive |  | inactive
COC(=O)CC[C@H](N)C(=O)O | inactive | inactive |  | inactive | inactive | inactive | inactive |  | inactive
CNCC(O)c1ccc(OC(=O)C(C)(C)C)c(OC(=O)C(C)(C)C)c1 (centres undefined) | inactive | inactive |  | inactive | inactive | inactive |  |  | inactive
COC(F)(F)C(Cl)Cl | inactive | inactive |  | inactive | inactive | inactive | inactive |  | inactive
Cc1ccccc1OCC(O)CNCCOc1ccc(C(N)=O)cc1 (centres undefined) | inactive | inactive |  | inactive | inactive | inactive | inactive |  | inactive
CS(=O)(=O)OCC(O)C(O)COS(C)(=O)=O (centres undefined) | inactive | inactive |  | inactive | inactive | inactive | inactive |  | inactive
OCCO[C@@H]1[C@@H](O)[C@H](O)[C@@H](CO)O[C@@H]1O | inactive | inactive |  | inactive | inactive |  | inactive |  | inactive
CCCc1ccc(C(=O)O)cc1 | inactive | inactive |  | inactive | inactive | inactive | inactive |  | inactive

— PubChem BioAssay (Tox21)
